# PubChem BioAssay (NCI)
# Several values for one entry are separate records, joined by “and”; a condition that tells them apart may be missing. Identical values can stand only once. The panel holds about 79,000 compounds, 15% with a hit somewhere; the sample as a whole holds those more often. Some structures have more than one record in an assay (separate samples or runs), and their calls can disagree. Activity calls are given as the source filed them. Rule as the data show it: active = growth inhibition above about 70%; inactive = the rest.
# Columns and labels:
# [1] = NCI Yeast Anticancer Drug Screen. Data for the rad50 strain (AID 155);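 also: 0% = growth of vehicle-only cultures of the same strain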; conditions: S. cerevisiae rad50 strain growth inhibition, stronger effect = higher value
# Method in brief: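 DNA repair mutant yeast, compound exposure, growth read-out; inhibition is taken relative to vehicle.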
# [2] = NCI Yeast Anticancer Drug Screen. Data for the mec2-1 strain (AID 157); conditions: S. cerevisiae mec2-1 strain, stronger effect = higher value
# Method in brief: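 Readout is yeast growth inhibition, normalised to vehicle-treated controls, in the mec2-1 strain exposed to compound.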
# [3] = NCI Yeast Anticancer Drug Screen. Data for the sgs1 mgt1 strain (AID 161);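 also: 0% = growth of cultures given vehicle only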; conditions: S. cerevisiae sgs1 mgt1 strain, stronger effect = higher value
# Method in brief: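 Compounds are added to genetically altered yeast, and growth is compared with cultures given vehicle alone to give percent inhibition.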
# [4] = NCI Yeast Anticancer Drug Screen. Data for the cln2 rad14 strain (AID 165);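 also: 0% = growth equal to vehicle treated cultures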; conditions: S. cerevisiae cln2 rad14 strain, stronger effect = higher value
# Method in brief: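 Relative to vehicle controls, growth inhibition of compound-treated cln2 rad14 yeast was recorded.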
# [5] = NCI Yeast Anticancer Drug Screen. Data for the bub3 strain (AID 167); conditions: S. cerevisiae bub3 mutant strain, stronger effect = higher value
# Method in brief: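 In this screen, a yeast mutant lacking normal mitotic checkpoint function is challenged with compound. Relative growth versus vehicle gives the inhibition value.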
# [6] = NCI Yeast Anticancer Drug Screen. Data for the mlh1 rad18 strain (AID 175); conditions: S. cerevisiae mlh1 rad18 strain growth inhibition, stronger effect = higher value
# Method in brief: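 Test agents were incubated with a yeast strain of defined genotype (DNA damage repair defect). Inhibition of growth was derived by comparison with vehicle-exposed cultures.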
# [7] = at 5.0 µM (retest, dose inferred, filed as 0.5)
# [8] = at 50.0 µM (retest, dose inferred, filed as 5.0)
Compound,"growth inhibition [1, 7]","growth inhibition [1, 8]",growth inhibition ([1]; at 50.0 µM),"growth inhibition [2, 7]","growth inhibition [2, 8]",growth inhibition ([2]; at 50.0 µM),"growth inhibition [3, 7]","growth inhibition [3, 8]",growth inhibition ([3]; at 50.0 µM),"growth inhibition [4, 7]","growth inhibition [4, 8]",growth inhibition ([4]; at 50.0 µM),"growth inhibition [5, 7]","growth inhibition [5, 8]",growth inhibition ([5]; at 50.0 µM),"growth inhibition [6, 7]","growth inhibition [6, 8]",growth inhibition ([6]; at 50.0 µM)
Nc1ccc2cc3ccc(N)cc3nc2c1,21% (inactive),86% (active),38.1% (inactive) and 73.2% (active),9% (inactive),31% (inactive),32.5% (inactive) and 54.3% (inactive),11% (inactive),37% (inactive),3.15% (inactive) and 35% (inactive),12% (inactive),11% (inactive),9.45% (inactive) and 69.2% (inactive),6% (inactive),20% (inactive),19.8% (inactive) and 36.3% (inactive),9% (inactive),51% (inactive),15.5% (inactive) and 77% (active)
O=C(CON1C(=O)c2ccccc2C1=O)c1ccccc1,-3% (inactive),19% (inactive),91.2% (active),8% (inactive),29% (inactive),52% (inactive),6% (inactive),21% (inactive),55.1% (inactive),-5% (inactive),-8% (inactive),-3.15% (inactive),-7% (inactive),32% (inactive),80.5% (active),-16% (inactive),18% (inactive),76.2% (active)
CC(=O)Nc1c(Cl)c(Cl)c2c(c1Cl)Cc1cc(Cl)ccc1-2,99% (active),99% (active),98.2% (active),99% (active),99% (active),98% (active),99% (active),49% (inactive),96.1% (active),97% (active),99% (active),95.5% (active),99% (active),99% (active),98.3% (active),99% (active),99% (active),98.5% (active)
CCN(CC)Cc1cc2[nH]c3c4ccc(Cl)cc4ncc3c2cc1OC (tested in a mixture with another compound),3% (inactive),71% (active),59.4% (inactive) and 65% (inactive),2% (inactive),58% (inactive),38.8% (inactive) and 66% (inactive),0% (inactive),48% (inactive),55.1% (inactive) and 74.2% (active),-2% (inactive),47% (inactive),-1.65% (inactive) and 29.1% (inactive),4% (inactive),58% (inactive),44.8% (inactive) and 48.6% (inactive),3% (inactive),74% (active),64.3% (inactive) and 77.5% (active)
Cc1c(N)nc(C(CC(N)=O)NCC(N)C(N)=O)nc1C(=O)NC(C(=O)NC(C)C(O)C(C)C(=O)NC(C(=O)NCCc1nc(-c2nc(C(=O)NCCCNCCCCN)cs2)cs1)C(C)O)C(OC1OC(CO)C(O)C(O)C1OC1OC(CO)C(O)C(OC(N)=O)C1O)c1cnc[nH]1 (stereo not drawn),92% (active),98% (active),99% (active) and 88.6% (active),37% (inactive),98% (active),99.2% (active) and 88.1% (active),77% (active),98% (active),99% (active) and 88.2% (active),65% (inactive),98% (active),97.7% (active) and 86.5% (active),76% (active),98% (active),99% (active) and 87.9% (active),94% (active),98% (active),98.9% (active) and 90% (active)
O=C(O)C1(Cc2ccccc2)Cc2cc3c(cc2C1)CCC3,5% (inactive),5% (inactive),90% (active),-4% (inactive),-4% (inactive),92% (active),0% (inactive),0% (inactive),87.2% (active),2% (inactive),2% (inactive),89% (active),-17% (inactive),-17% (inactive),89.7% (active),8% (inactive),8% (inactive),84.8% (active)
CCN(CC)CCNc1n[n+]([O-])c2cc([N+](=O)[O-])ccc2[n+]1[O-],31% (inactive),88% (active),80.5% (active) and 79% (active),5% (inactive),48% (inactive),58.8% (inactive) and 52.6% (inactive),16% (inactive),76% (active),73.5% (active) and 71% (active),32% (inactive),63% (inactive),48% (inactive) and 41% (inactive),-7% (inactive),67% (inactive),43.7% (inactive) and 45.1% (inactive),24% (inactive),85% (active),79.3% (active) and 80.5% (active)
CCCCCCCCCCCCCCCC(=O)NCC[N+](C)(C)C,33% (inactive),99% (active),99.5% (active),52% (inactive),100% (active),99.7% (active),50% (inactive),99% (active),99.8% (active),10% (inactive),99% (active),99.2% (active),58% (inactive),100% (active),99.5% (active),36% (inactive),99% (active),99.6% (active)
Cc1cccc2c1Oc1cc(Cl)ccc1C2NC(=O)CCN1CCCCC1 (stereo not drawn),-22% (inactive),24% (inactive),85.2% (active),-12% (inactive),3% (inactive),25.9% (inactive),-6% (inactive),21% (inactive),86.3% (active),27% (inactive),26% (inactive),65.7% (inactive),16% (inactive),20% (inactive),-14.7% (inactive),14% (inactive),57% (inactive),69.1% (inactive)
CN1C=c2c3c(ccc2=C2C=CC4C=C5OCOC5=CC4=C21)OCO3 (stereo not drawn),48% (inactive) and 33% (inactive),97% (active) and 98% (active),92% (active) and 91.6% (active),32% (inactive) and 11% (inactive),98% (active) and 99% (active),93.3% (active) and 93% (active),56% (inactive) and 13% (inactive),98% (active) and 99% (active),93% (active) and 92.8% (active),37% (inactive) and 11% (inactive),98% (active) and 99% (active),92% (active),74% (active) and 17% (inactive),98% (active) and 99% (active),92.5% (active) and 91.8% (active),63% (inactive) and 30% (inactive),97% (active),92.5% (active) and 91.7% (active)
Cc1ccc(S(=O)(=O)NC2CCCCCCC2)cc1,45% (inactive),96% (active),77% (active),30% (inactive),89% (active),64.2% (inactive),42% (inactive),16% (inactive),79% (active),48% (inactive),46% (inactive),60% (inactive),97% (active),95% (active),89.3% (active),40% (inactive),99% (active),82.8% (active)
Nc1ccc(Cc2ccc(Br)cc2)cc1,28% (inactive),98% (active),99.2% (active),12% (inactive),99% (active),99.3% (active),1% (inactive),99% (active),99.3% (active),8% (inactive),98% (active),98.8% (active),30% (inactive),98% (active),98.8% (active),30% (inactive),98% (active),99.2% (active)
O=C(C(c1ccccc1)c1ccccc1)C(c1ccccc1)c1ccccc1,0% (inactive),-12% (inactive),25% (inactive),-6% (inactive),-13% (inactive),0.85% (inactive),-1% (inactive),-18% (inactive),4.8% (inactive),2% (inactive),-30% (inactive),43.9% (inactive),0% (inactive),28% (inactive),-6.25% (inactive),0% (inactive),-4% (inactive),1.55% (inactive)
O=[N+]([O-])c1ccc(N/N=C(/C=N/Nc2ccc([N+](=O)[O-])cc2)C(O)C(O)C(O)CO)cc1 (stereo not drawn),44% (inactive) and 67% (inactive),97% (active) and 96% (active),97.7% (active) and 97.2% (active),48% (inactive) and 55% (inactive),99% (active) and 98% (active),97.8% (active) and 97.7% (active),44% (inactive) and 79% (active),98% (active),97.7% (active) and 97% (active),10% (inactive) and 27% (inactive),94% (active) and 96% (active),98% (active) and 97.8% (active),73% (active) and 90% (active),98% (active),98.2% (active) and 98.9% (active),70% (active) and 77% (active),98% (active),98.2% (active) and 97.6% (active)
Cc1ccc(CC(=O)c2c(C)[nH]c3ccccc23)cc1C,10% (inactive),11% (inactive),95.7% (active),7% (inactive),24% (inactive),96.2% (active),11% (inactive),11% (inactive),98.5% (active),40% (inactive),44% (inactive),93.5% (active),0% (inactive),4% (inactive),92.5% (active),20% (inactive),8% (inactive),97% (active)
CC1=CC(C)(C)Nc2ccc(CSc3ccccc3)cc21,7% (inactive),25% (inactive),8.1% (inactive) and 36.4% (inactive),-8% (inactive),-17% (inactive),11.9% (inactive) and 5.5% (inactive),-1% (inactive),10% (inactive),12.4% (inactive) and 13.9% (inactive),-13% (inactive),6% (inactive),-1.1% (inactive) and 19.8% (inactive),-11% (inactive),6% (inactive),29.3% (inactive) and 60.9% (inactive),23% (inactive),16% (inactive),37.4% (inactive) and 15.6% (inactive)
